From PubChem BioAssay (NCATS)
Records with an inconclusive call do not appear. Calls of active or inactive are those of the source. Calls follow the shape of the dose curve; as a rule, active = well fitted curve in either direction with a large enough effect (not every such curve was filed as active); inconclusive = small, poorly fitted or top-dose-only effect, or another doubt; inactive = flat fitted curve, though single readings scatter.

Experiment: AP1 Signaling Pathway (AID 357)
Conditions: ME-180 AP-1-bla reporter, EGF-induced, beta-lactamase ratio, 5 h; at 17.2 µM (top of the series) unless noted
Summary of the method: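 ME-180 cells with beta-lactamase reporter under AP-1 response element, stimulated with EC50 EGF; compounds tested in titration series, 5 h at 37 °C. CCF4 substrate added 2.5 h at room temperature; 460/530 nm emission ratio gave %activity and AC50.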
% is scaled to controls: 0 for no effect and ±100 for the full control effect.

| Compound | activity change, negative = inhibition |
| --- | --- |
| N[C@@H]1CCc2cc(O)c(O)cc2C1 | -9.85% [at 38 µM] (inactive) |
| CC(C)n1cc2c3c(cccc31)[C@@H]1C[C@H](C(=O)O[C@@H](C)[C@H](C)O)CN(C)[C@H]1C2 | 1.23% [at 38 µM] (inactive) |
| CCN(CC)C(=O)N[C@H]1C[C@H]2c3cccc4[nH]cc(c34)C[C@@H]2N(C)C1 | 9.81% [at 38 µM] (inactive) |
| CNCCc1nc(N)n[nH]1 | 16.9% (inactive) |
| CC1(C)[C@@H]2CC[C@]1(C)CN(CCC[N+](C)(C)C)C2 | -4.07% [at 7.69 µM] (inactive) |
| CC[C@H](CO)NC(=O)[C@@H]1C=C2c3cccc4[nH]cc(c34)C[C@@H]2N(C)C1 | 2.51% [at 38 µM] (inactive) |
| CC1=C(C(=O)OC(C)C)[C@]2(C(=O)N(CC(N)=O)c3ccccc32)C(C#N)=C(N)O1 | 16.8% (inactive) |
| O=C1CC[C@]2(O)[C@H]3Cc4ccc(O)c5c4[C@@]2(CCN3CC2CC2)[C@@H]1O5 | 3.41% (inactive) |
| CCCCc1nc(N2CCNCC2)c(C#N)c2c1CSC(C)(C)C2 | 3.85% (inactive) |
| COC(=O)C(O)(c1ccc(NC(=O)c2ccco2)c(OC)c1)C(F)(F)F (stereo not given) | -12.5% (inactive) |
| CN1C[C@@H](CNC(=O)OCc2ccccc2)C[C@H]2c3cccc4c3c(cn4C)C[C@@H]21 | 29.6% [at 38 µM] (inactive) |
| C[C@H]1C[C@@H](C)C(=O)[C@@H]([C@H](O)CC2CC(=O)NC(=O)C2)C1 | -97.3% (active) |
| CC1CCC(C(C)C)C(OP(N)(=O)c2ccccc2)C1 (stereo not given) | -1.85% (inactive) |
| N[C@@H](Cc1cc(O)c(O)cc1O)C(=O)O | -19.5% [at 38 µM] (inactive) |
| CC(=O)[C@@H]1CC[C@@H]2[C@H]3CC[C@H]4C[C@@H](O)CC[C@]4(C)[C@@H]3C(=O)C[C@]21C | -0.27% [at 38 µM] (inactive) |
| CNc1ccc2oc(C[C@@H]3O[C@@]4(CC[C@H]3C)O[C@@H]([C@@H](C)C(=O)c3ccc[nH]3)[C@@H](C)C[C@H]4C)nc2c1C(=O)O | 6.83% [at 38 µM] (inactive) |
| O=C1NCCN2CCCC12 (stereo not given) | 12% (inactive) |
| C/C(Cl)=C/CC1(CN2CCCC2=O)C(=O)NC(=O)NC1=O | -3.48% (inactive) |
| C=CCn1c(O)c(C=Nc2ccc(N(CC)CC)cc2)c(=O)[nH]c1=O | -13.2% (inactive) |
| COc1ccc2c(c1)[C@]13CCCC[C@@H]1[C@H](C2)N(C)CC3 | 12% [at 38 µM] (inactive) |

| Compound | activity change, negative = inhibition |
| --- | --- |
| CCOC(=O)c1cc(C)n(CCc2cnc[nH]2)c1C | 3.65% (inactive) |
| COCCOC(=O)C1=C(N)Oc2c(c(=O)oc3ccccc23)[C@@]12C(=O)Nc1ccccc12 | 10.2% (inactive) |
| CC1(C)CC(n2[nH]c(=O)c3c2NC(=O)CSC3c2ccccc2)CCO1 (stereo not given) | 0.712% (inactive) |
| CC(C)(C)NC[C@H](O)c1ccccc1Cl | -8.82% [at 38 µM] (inactive) |
| O=C(COc1ccc2ccccc2c1)N1CCN(C2CCN(Cc3ccccc3)CC2)CC1 | 9.29% (inactive) |
| C=CCN1CC[C@]23c4c5ccc(O)c4O[C@@H]2C(=O)CC[C@@]3(O)[C@H]1C5 | 3.28% [at 38 µM] (inactive) |
| CN1C(=O)CN=C(c2ccc(Cl)cc2)c2cc(Cl)ccc21 | 10.4% (inactive) |
| CCOC(C(=O)OCC(O)CN(CC)CC)(c1ccccc1)c1ccccc1 (stereo not given) | 4.62% (inactive) |
| CCCCCCn1c(O)c(C=NC2CCN(Cc3ccccc3)CC2)c(=O)[nH]c1=O | -7.92% (inactive) |
| CC(C)[C@H]1C(=O)N2CCC[C@H]2[C@]2(O)O[C@](NC(=O)[C@@H]3C=C4c5cccc6[nH]cc(c56)C[C@H]4N(C)C3)(C(C)C)C(=O)N12 | -19% (inactive) |
| CC(C)(O)[C@H]1[C@H]2OC(=O)[C@@H]1[C@]1(O)C[C@H]3O[C@]34C(=O)O[C@H]2[C@]14C (tested in a mixture with another compound) | 5.02% [at 38 µM] (inactive) |
| CCCCOCCCn1c(N)c(C(=O)OCCOC)c2nc3ccccc3nc21 | -2.11% (inactive) |
| C=CCN1CC[C@@]23CCCC[C@@H]2[C@@H]1Cc1ccc(O)cc13 | -10.4% [at 38 µM] (inactive) |
| CCN(CC)CCCNC(=O)c1c(O)c2ccccc2n(Cc2ccccc2)c1=O | 27.1% (inactive) |
| CCOc1ccccc1-n1c(O)c(C=Nc2ccc(N(CC)CC)cc2)c(=O)[nH]c1=O | 3.1% (inactive) |
| CCC(=NCCOc1ccc(Cl)cc1)c1c(O)n(C)c(=O)n(C)c1=O | -1.65% (inactive) |
| C[C@H](N)c1cccc(Cl)c1Cl | 19.1% [at 38 µM] (inactive) |
| CCC(=NCCN1CCCCC1)c1c(O)n(C)c(=O)n(C)c1=O | 9.93% (inactive) |
| C=C(C)[C@@H]1CN[C@H](C(=O)O)[C@H]1CC(=O)O | 8.5% [at 38 µM] (inactive) |
| CC1CN=C(Nc2ccc(N(C)C)cc2)S1 (stereo not given) | 17.8% (inactive) |
